Source: PubChem (National Center for Advancing Translational Sciences (NCATS))
Most compounds without a hit are left out; they make up all but 15% or so of the library.
DT40 TDP1 no CPT: qHTS for Inhibitors of human tyrosyl-DNA phosphodiesterase 1 (TDP1): qHTS in cells in absence of CPT | DT40 Tdp1-/- hTDP1 cells, no CPT, ATP luminescence, 48 h | Potency, µM (series often up to 46.2 µM), for inactives: top-dose activity change, negative = growth inhibition, most hits filed as inhibitors | 420,000 compounds, 15% hits | AID 686978, 2013; also: nearly all actives have a fitted effect of over 55% in size
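Readout: luminescence from CellTiter-Glo after 30 min in the dark at RT. Cells: DT40 Tdp1-/- with stable hTDP1, 400/well. Exposure: compounds alone, ≥48 hr, 37 °C.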
VP16 counter: Gal4-VP16 reporter inhibition counter-screen; Drosophila S2 Gal4-VP16 UAS-luciferase, luminescence, 20 h; Potency, µM (series often up to 53.6 µM), for the others: top-dose activity, negative = inhibition, usual class: inhibitors; AID 2546; 310,000 compounds, 3.5% hits;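 also: Gal4-VP16 expression switched on by copper sulfate through the metallothionein promoter; nearly all actives have a fitted effect of over 50% in size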
ELG1 repair inh: ELG1-dependent DNA repair inhibition; Potency, µM (titrated, usually from 46.1 µM), for the others: at the highest dose activity change, negative = inhibition, actives largely listed as inhibitors; 330,000 compounds, 2.3% hits; HEK293T ELG1-luciferase reporter, luminescence, 16 h; DNA damage induced by 5-fluorouridine; also: nearly all actives have a fitted effect of over 55% in size
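In this reporter screen, reduction of luminescence relative to DMSO vehicle indicated activity. Compounds and 5-fluorouridine were added together to 2,000 cells per well, incubated for 16 hr at 37 °C, then developed with ONE-Glo.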
ALOX12 inh: ALOX12 (human) lipoxygenase inhibition | P18054 | purified 12hLO, xylenol orange hydroperoxide absorbance | Potency, µM (doses to about 108 µM), without a hit: top-dose activity change, negative = inhibition, hits mostly inhibitors | 580,000 compounds, 1.1% hits | AID 1671190
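Hydroperoxide product was detected by ferrous iron/xylenol orange as the 573 to 405 nm absorbance ratio. Arachidonic acid at 40 uM (final) was turned over for 30 min at room temperature by 150 nM human 12hLO, pH 7.0 Hepes buffer, after 15 min compound preincubation.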
DT40 TDP1 CPT: DT40-hTDP1 cell growth loss with CPT; chicken DT40 Tdp1-/-;hTDP1 cells + 20 nM CPT, ATP luminescence, 48 h; 420,000 compounds, 12% hits; Potency, µM (titrated, usually from 46.2 µM), for inactives: at the highest dose activity change, negative = growth inhibition, hits mostly inhibitors; also: nearly all actives have a fitted effect of over 55% in size
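Chicken DT40 Tdp1-/- cells complemented with human TDP1, 400 cells/well, exposed to compounds plus 20 nM camptothecin for at least 48 h at 37 C; viability read as ATP content by CellTiter-Glo luminescence.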
RORgamma inh: blocks mouse ROR gamma transcriptional activity. P51450. Drosophila S2 Gal4-RORgamma UAS-luciferase reporter, 20 h. Potency, µM (titrated, usually from 53.6 µM), without a hit: at the highest dose activity change, negative = inhibition, hits mostly inhibitors. 310,000 compounds, 5.4% hits; also: nearly all actives have a fitted effect of over 60% in size
Target sequence (P51450 whole entry, looked up, the tested form may be a part): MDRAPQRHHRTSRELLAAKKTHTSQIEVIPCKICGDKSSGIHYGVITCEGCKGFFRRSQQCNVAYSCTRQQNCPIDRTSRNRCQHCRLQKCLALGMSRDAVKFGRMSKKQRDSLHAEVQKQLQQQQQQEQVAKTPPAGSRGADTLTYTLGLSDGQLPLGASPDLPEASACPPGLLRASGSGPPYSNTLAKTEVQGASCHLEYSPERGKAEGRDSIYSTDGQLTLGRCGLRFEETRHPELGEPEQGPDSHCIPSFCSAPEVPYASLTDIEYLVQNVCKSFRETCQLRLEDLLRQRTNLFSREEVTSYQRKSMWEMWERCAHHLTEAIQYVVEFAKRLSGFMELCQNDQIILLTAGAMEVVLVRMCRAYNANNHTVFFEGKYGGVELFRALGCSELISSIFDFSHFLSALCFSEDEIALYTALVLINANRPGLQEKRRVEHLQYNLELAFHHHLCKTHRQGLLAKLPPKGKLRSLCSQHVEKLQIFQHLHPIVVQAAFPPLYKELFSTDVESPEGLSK
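Stably transfected Drosophila Schneider cells are the test system, with ROR gamma fused to Gal4 and luciferase under UAS control; luminescence is read after 20 hr of 700 uM copper sulfate induction at ambient temperature.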
Active calls of the source: *; i = inactive; u = inconclusive; x = no result given; [ ] = remark or other dose. Calls follow the shape of the dose curve; as a rule, active = well fitted curve in the direction sought with a large enough effect; inconclusive = small, poorly fitted or top-dose-only effect, or another doubt; inactive = no such curve, though single readings can be large; an effect the other way counts as inactive or inconclusive. % is scaled to controls: 0 for no effect and ±100 for the full control effect; potency is read from the fitted curve at half-maximal effect.

SMILES | DT40 TDP1 no CPT | VP16 counter | ELG1 repair inh | ALOX12 inh | DT40 TDP1 CPT | RORgamma inh
O=C(Oc1ccc(-c2ccccc2)cc1)C(c1ccccc1)c1ccccc1 | x | x | x | 13% | x | x
CC1Cc2cc(-c3csc(NC(=O)Cc4cccs4)n3)ccc2N1S(C)(=O)=O (centres undefined) | 23µM* | u | 4.6µM* | -9% | u | u
C(=C\c1ccnc2ccccc12)/c1ccc(N(Cc2ccccc2)Cc2ccccc2)cc1 | 13µM* | x | x | x | 13µM* | x
CCOC(=O)c1sc(Nc2ccc(F)cc2)nc1C | u | 8%[10 µM] | 11% | 0% | u | -35%
O=C(C1CCC(Cn2c(=S)[nH]c3ccccc3c2=O)CC1)N1CCN(c2ccccn2)CC1 (centres undefined) | 23µM* | u | 5.2µM* | -3% | u | 5.6µM*
CCCC[C@@H](C=O)NC(=O)[C@H](CC(C)C)NC(=O)[C@H](CC(C)C)NC(C)=O | 1.1µM* | -14% | x | 7% | 1.3µM* | u
O=C1CCCN1CCCN1C(=O)[C@H]2CN(Cc3ccccc3Cl)C[C@H]2C1=O | x | x | x | 43% | x | x
CCOc1ccc(NC(=S)N(CCN2CCOCC2)Cc2cc3cc4c(cc3[nH]c2=O)OCO4)cc1 | u | -21% | 21µM* | 0% | u | 24%
COc1cccc(CC2(CO)CCCN(Cc3ccc(-c4ccco4)cc3)C2)c1 (centres undefined) | 21µM* | -9% | 12% | -22% | 23µM* | -1%
CCOC(=O)C1(Cc2ccccc2C)CCCN(Cc2cnc(C)s2)C1 (centres undefined) | x | x | x | 0% | x | x
O=C(Nc1ccc2c(N3CCOCC3)ncnc2c1)c1ccc(Br)o1 | x | x | x | 66% | x | x
C[C@@H]1CCCCO[C@H](CN(C)Cc2ccc(C(F)(F)F)cc2)[C@H](C)CN([C@@H](C)CO)C(=O)c2cc(NC(=O)Cc3ccccc3)ccc2O1 | 15µM* | x | x | -14% | 12µM* | x
CN(C)c1ccc(CNC(=O)c2ccc(Cn3c(SCc4ccccc4)nc4cccnc43)cc2)cc1 | u | x | x | 2% | u | x
Cc1ccc(Nc2nc3ccccc3o2)cc1F | 10µM* | 15% | u | i | 8.2µM* | u
O=C(COc1ccc2nncn2n1)N1CCCC(c2ccn[nH]2)C1 (centres undefined) | x | x | x | 51% | x | x
CCOC(=O)c1ccc(NC(=O)C2CCCO2)cc1 (centres undefined) | -11% | -3% | u | -18% | -18% | 2%
Cc1ccc(Oc2nc(CN3CCOCC3)nc3sc4c(c23)CCC(C)C4)cc1 (centres undefined) | u | u | 26µM* | 0% | u | u
COc1cc(OC)cc(-c2n[nH]c(=S)n2-c2ccc3c(c2)OCO3)c1 | 7% | u | 9% | u | 22% | 5.6µM*
COc1ccc(CC(=O)Nc2nc(C)cs2)cc1OC | u | u | 16µM* | -5% | -21% | -14%
O=C(Nc1ccc(Br)cc1)C1CCCN1S(=O)(=O)c1cccs1 (centres undefined) | 13µM* | 9% | u | 0% | 21µM* | 32%
O=C(OCc1cccnc1)c1ccc(-c2ccccc2)cc1 | x | x | x | 49% | x | x
COc1cc(Cn2c3ccc(NC(=O)CCc4cccnc4)cc3c(=O)n2C)ccc1F | u | x | x | 6% | 9.2µM* | x
Cc1ccc(NC(=O)COC(=O)CCSc2ccc(F)cc2)c(Br)c1 | x | x | x | 2% | x | x
Cc1ccc(-n2cnc3sc4c(c3c2=O)CCC4)cc1 | x | x | x | 2% | x | x
CCOc1ccc(-c2cc3c(=O)n(CCNC(=O)c4ccccc4OC)ccn3n2)cc1 | x | x | x | 0% | x | x
O=C(O)c1ccccc1NC(=O)C(c1ccccc1)c1ccccc1 | -12% | x | x | u | -5% | x
